This note sets out measurements from PubChem BioAssay (NCI).

Test systems include SK-MEL-2 melanoma; EKVX NSCLC; UO-31 renal; TK-10 renal; ACHN renal; A498 renal; CCRF-CEM leukemia; MOLT-4 leukemia; SR leukemia.
Common to all, as to experiment: NCI-60 one-dose screen, 48 h (100 = growth as untreated, 0 = no growth, -100 = all killed)
What all share (conditions): 10 µM unless noted

About 83,000 compounds went through this panel and 20% of them were active in at least one assay; those are over-represented in the sample as a whole.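 Single-concentration screen, 48 h exposure, 96-well plates. Endpoint: percent growth. Below 10 = active.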 Values without a mark were called inactive. Calls of active or inactive are those of the source.

Regarding `Nc1n[nH]c2cccc(C#Cc3cccc(NC(=O)c4cc(N5CCOCC5)cc(C(F)(F)F)c4)c3)c12`, the growth is 0.377% (active) with SK-MEL-2 melanoma; 59.9% in the experiment with EKVX NSCLC; 17.5% in the experiment with UO-31 renal; 36.5% in the experiment on TK-10 renal; 25.3% in the experiment with ACHN renal; -5.08% (active) with A498 renal. The results for the growth in the experiment with CCRF-CEM leukemia, in the experiment with MOLT-4 leukemia and in the experiment on SR leukemia were 44.2%, 30.4% and 43.5%, respectively.

For `COCCOCCOCc1n(Cc2ccc3ccccc3c2)c2ccccc2[n+]1Cc1ccc2ccccc2c1`, the growth is -18.8% (active) with SK-MEL-2 melanoma; 47.4% in the experiment with EKVX NSCLC; 81.9% in the experiment on UO-31 renal; 3.33% (active) with TK-10 renal; 93.9% with ACHN renal; 12% with A498 renal. The growth with CCRF-CEM leukemia was 12%; with MOLT-4 leukemia, 4% (active); in the experiment on SR leukemia it was -39.5% (active).

For the molecule `FC(F)(F)c1ccc2c(Nc3cccc(C4CC(c5ccccc5)=NN4c4ccc(Cl)cc4)c3)ccnc2c1` (configuration not stated), the growth with SK-MEL-2 melanoma is 87.2%; with EKVX NSCLC it was 82.6%; with UO-31 renal, 35.9%; with TK-10 renal, 82.3%; with ACHN renal it was 73.3%; with A498 renal it was 66.3%. In addition, the values for the growth in the experiment with CCRF-CEM leukemia, with MOLT-4 leukemia and in the experiment with SR leukemia were 3.45% (active), 4.86% (active) and -10.9% (active), respectively.

In the case of `CCCn1c(N)c(C(N)=O)sc1=S`, the growth in the experiment with SK-MEL-2 melanoma was 93.3%; with EKVX NSCLC, 116%; with UO-31 renal it was 79.2%; with TK-10 renal it was 130%; in the experiment on ACHN renal, 93.9%; with A498 renal, 98.5%. The values for the growth in the experiment on CCRF-CEM leukemia, in the experiment on MOLT-4 leukemia and in the experiment with SR leukemia were 108%, 97% and 66.6%, respectively.

For `CCOC(=O)c1c(-c2ccc(O)cc2)c(C#N)c2c(C#N)c(N)nn2c1N`, the growth was 44.9% in the experiment on SK-MEL-2 melanoma; 71.6% with EKVX NSCLC; 69.9% in the experiment on UO-31 renal; 82.8% with TK-10 renal; 88% in the experiment on ACHN renal; 34.9% with A498 renal. Moreover, the growth in the experiment with CCRF-CEM leukemia was 35.7%; with MOLT-4 leukemia it was 23.7%; with SR leukemia it was 22.3%.

With `Nc1c(C(=O)Nc2ccccn2)sc2nc3c(cc12)CCCCC3`, the growth is 44.2% with SK-MEL-2 melanoma; 37.8% with EKVX NSCLC; 71.9% in the experiment with TK-10 renal; 52.6% in the experiment on ACHN renal; 25.9% with A498 renal; 6.92% (active) in the experiment on CCRF-CEM leukemia. Also, the growth was 15.5% in the experiment on MOLT-4 leukemia and 8.04% (active) with SR leukemia.

As to `COc1ccc(-n2cc(COc3ccc4c5ccnc(C)c5n(CC(C)C)c4c3)nn2)cc1`, the growth was 87.7% in the experiment on SK-MEL-2 melanoma; 69% in the experiment with EKVX NSCLC; 71% in the experiment on UO-31 renal; 70.5% in the experiment with TK-10 renal; 64.6% in the experiment on ACHN renal; 53.6% in the experiment with A498 renal. For the same molecule, the growth in the experiment on CCRF-CEM leukemia was 72.9%; in the experiment on MOLT-4 leukemia, 24.4%; in the experiment on SR leukemia, 22.6%.

For `CCSc1nc(Cl)c(C#N)c(-c2ccc(F)cc2)n1`, the growth in the experiment with SK-MEL-2 melanoma was 102%; in the experiment with EKVX NSCLC, 95.2%; in the experiment with UO-31 renal, 85.8%; with TK-10 renal, 101%; in the experiment on ACHN renal, 100%; in the experiment with A498 renal, 92.3%. For the same molecule, the growth in the experiment with CCRF-CEM leukemia is 50.4%; in the experiment with MOLT-4 leukemia it was 48.4%; in the experiment with SR leukemia it was 3.84% (active).

Consider `CC(C)(C)c1ccc2oc(=O)n(SC(Cl)(Cl)Cl)c2c1`, for which the growth with SK-MEL-2 melanoma is 93.9%; in the experiment with EKVX NSCLC, 92.2%; with UO-31 renal, 94.9%; with TK-10 renal it was 92.4%; with ACHN renal it was 106%; with A498 renal, 109%. Besides, the growth was 83.5% in the experiment with CCRF-CEM leukemia, 77.2% with MOLT-4 leukemia and 92.3% in the experiment on SR leukemia.

Turning to `COc1ccc(C(=O)c2cc(OC)c(OC)c(OC)c2)cc1OC(=O)CCl`, the growth in the experiment on SK-MEL-2 melanoma was 26.1%; in the experiment with EKVX NSCLC it was 70.2%; in the experiment on UO-31 renal, 44.8%; with TK-10 renal, 63.6%; with ACHN renal, 40.2%; with A498 renal it was 59.3%. For the same molecule, the growth is 14.9% in the experiment on CCRF-CEM leukemia, 18.4% in the experiment with MOLT-4 leukemia and 13.4% with SR leukemia.

Consider `Cc1c(Cl)cccc1NC(=O)c1sc2nc3c(cc2c1N)CN(Cc1ccccc1)CC3`, for which the growth with SK-MEL-2 melanoma was 31.4%; in the experiment with EKVX NSCLC it was 55.5%; in the experiment on UO-31 renal, 58%; with TK-10 renal it was 75%; in the experiment with ACHN renal, 56.4%; in the experiment on A498 renal it was 36.6%. For the same molecule, the growth in the experiment with CCRF-CEM leukemia is 14.5%; in the experiment on MOLT-4 leukemia, 22.9%; with SR leukemia, 16.9%.

Take `CCCCOc1nc2ccc(C)cc2cc1/C=C/C(=O)/C=C/c1ccc2c(c1)OCO2`: the growth with SK-MEL-2 melanoma is 69.6%; in the experiment on EKVX NSCLC, 102%; with UO-31 renal, 75%; with TK-10 renal, 113%; in the experiment on ACHN renal it was 103%; in the experiment with A498 renal it was 106%. Further, the growth with CCRF-CEM leukemia is 75.9%; with MOLT-4 leukemia it was 81.5%; with SR leukemia, 42.9%.

On to `COC(=O)c1ccc(NC(=O)CSc2nc(-c3ccc(F)cc3)nc3ccccc23)cc1`, for which the growth was 99.8% in the experiment with SK-MEL-2 melanoma; 91.4% in the experiment on EKVX NSCLC; 113% in the experiment on TK-10 renal; 97.4% in the experiment on ACHN renal; 99.6% in the experiment on A498 renal; 85.7% in the experiment on CCRF-CEM leukemia. In addition, the growth is 89% in the experiment on MOLT-4 leukemia and 78% in the experiment with SR leukemia.

Turning to `COc1cc(/C=C/C(=O)/C=C/c2cc3ccc(Cl)cc3[nH]c2=O)ccc1O`, the growth was 89.1% in the experiment with SK-MEL-2 melanoma; 94.4% in the experiment with EKVX NSCLC; 60.3% in the experiment on UO-31 renal; 98% in the experiment with TK-10 renal; 64.8% with ACHN renal; 78.8% with A498 renal. Besides, the results for the growth in the experiment on CCRF-CEM leukemia, in the experiment with MOLT-4 leukemia and in the experiment with SR leukemia were 23%, 30.3% and 10.8%, respectively.

Take `CCCCn1c(=O)c(/C=C/C(=O)/C=C/c2cc3ccccc3n(CCCC)c2=O)cc2ccccc21`: the growth is 79.5% with SK-MEL-2 melanoma; 35.8% with EKVX NSCLC; -95.1% (active) in the experiment with UO-31 renal; 23.4% in the experiment with TK-10 renal; 5.75% (active) with ACHN renal; 12.8% in the experiment on A498 renal. Further, the values for the growth in the experiment on CCRF-CEM leukemia, in the experiment with MOLT-4 leukemia and in the experiment with SR leukemia were -0.077% (active), 1.3% (active) and 1.82% (active), respectively.

`O=C1C(=O)c2c(nc3ccc(C(F)(F)F)cn23)-c2ccccc21`: the growth was -67.1% (active) in the experiment on SK-MEL-2 melanoma; -72.5% (active) with EKVX NSCLC; -97.3% (active) in the experiment on TK-10 renal; -99.1% (active) in the experiment on ACHN renal; -92.9% (active) in the experiment on A498 renal; 0.668% (active) with CCRF-CEM leukemia. Besides, the growth was -33.1% (active) in the experiment with MOLT-4 leukemia and -5.53% (active) in the experiment with SR leukemia.

`NCCN1CCNCC1`: the growth was 111% in the experiment with SK-MEL-2 melanoma; 114% in the experiment with EKVX NSCLC; 90.7% with UO-31 renal; 106% with TK-10 renal; 106% with ACHN renal; 92.9% in the experiment with A498 renal. The growth in the experiment with CCRF-CEM leukemia is 97%; with MOLT-4 leukemia, 102%; in the experiment on SR leukemia, 99.7%.

As for `O=c1c2ccccc2oc2ccc(OCCCCCCN3CCCCCC3)cc12`, the growth in the experiment on SK-MEL-2 melanoma was 76.9%; in the experiment with EKVX NSCLC, 62.8%; in the experiment with TK-10 renal it was 66.3%; in the experiment with ACHN renal, 65.7%; with A498 renal it was 70.2%; in the experiment with CCRF-CEM leukemia, 43.3%. Also, the growth in the experiment on MOLT-4 leukemia is 6.07% (active); in the experiment on SR leukemia, 1.08% (active).

For `NCCCn1c2c(c3cc(-c4ccn[nH]4)ccc3c1=O)C(=O)c1ccccc1-2`, the growth is 105% in the experiment on SK-MEL-2 melanoma; 77% in the experiment with EKVX NSCLC; 47.7% in the experiment on UO-31 renal; 72.3% in the experiment on TK-10 renal; 20.4% in the experiment with ACHN renal; 72% in the experiment with A498 renal. Besides, the values for the growth in the experiment on CCRF-CEM leukemia, in the experiment with MOLT-4 leukemia and in the experiment on SR leukemia were 16.5%, -9.41% (active) and -2.64% (active), respectively.

With `NC[C@@H]1CCN(c2cc3c(cc2F)c(=O)n(N)c(=O)n3Cc2ccc(-c3ccccc3)cc2)C1`, the growth was 94.4% in the experiment on SK-MEL-2 melanoma; 85.3% with EKVX NSCLC; 69.7% with UO-31 renal; 94.7% with TK-10 renal; 95.3% with ACHN renal; 90.3% in the experiment on A498 renal. The values for the growth with CCRF-CEM leukemia, in the experiment on MOLT-4 leukemia and in the experiment with SR leukemia were 55.4%, 50.4% and -26.7% (active), respectively.

On to `N#Cc1ccc(N2Cc3cc(Cl)ccc3OC3=C2C(=O)N(Cc2ccc(F)cc2)C3=O)cc1`, for which the growth was -46.5% (active) in the experiment on SK-MEL-2 melanoma; 37.4% in the experiment with EKVX NSCLC; -85.7% (active) in the experiment on UO-31 renal; -79.4% (active) with TK-10 renal; -92.9% (active) in the experiment with ACHN renal; 120% with A498 renal. For the same molecule, the growth in the experiment with CCRF-CEM leukemia was -20% (active); with MOLT-4 leukemia, -34.5% (active); in the experiment on SR leukemia, -33.5% (active).

As for `CC(C)(C)c1nn(-c2ccccc2)c2c1COCN2Cc1ccc(Cl)cc1`, the growth in the experiment on SK-MEL-2 melanoma is 94.1%; in the experiment on EKVX NSCLC, 98.8%; in the experiment on TK-10 renal it was 117%; with ACHN renal, 89.1%; in the experiment on A498 renal, 85.1%; with CCRF-CEM leukemia, 64.5%. The values for the growth in the experiment on MOLT-4 leukemia and in the experiment with SR leukemia were 68.1% and 47.2%, respectively.

With `O=C(Nc1ccc2ncnc(Nc3ccc(F)c(Cl)c3)c2c1)c1ccccc1`, the growth is 87.5% with SK-MEL-2 melanoma; 61.2% in the experiment on EKVX NSCLC; 63.3% with UO-31 renal; 36.8% in the experiment with TK-10 renal; 37% in the experiment with ACHN renal; 67.6% with A498 renal. Further, the growth in the experiment with CCRF-CEM leukemia is 98.6%; with MOLT-4 leukemia, 63.4%; with SR leukemia, 66.7%.
